This is one part of a sample in which hits are shown more often than they occur.
Pf Dd2 inh = inhibitors of Plasmodium falciparum Dd2 growth | P. falciparum Dd2 growth, SYBR Green, 72 h | Potency, µM (titrated, usually from 28.9 µM), without a hit: at the highest dose activity, negative = inhibition, usual class: inhibitors | actives 4.3% (n = 120,000) | AID 1347417; active means well fitted inhibition curve with a large enough effect;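 further: plate controls were DMSO vehicle for no effect and reference drug for full effect; nearly all actives have a fitted effect of over 65% in size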
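Infected erythrocytes (Dd2, 0.3% parasitemia, 2.5% hematocrit final) are added to compound in RPMI-1640/Albumax II medium, grown 72 h at 37C in low oxygen, then lysed with saponin/Triton-X containing SYBR Green and read by fluorescence.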
* = called active by the depositor; i = inactive; [ ] = remark or other dose. Potency means the concentration at half of the fitted maximal effect.

SMILES	Pf Dd2 inh
CC(C)C(=O)N1CCc2c(n(Cc3cccnc3)n(CCc3ccccc3)c2=O)C1	15.3%[44.1 µM]
CCC(=O)N1c2ccccc2CC1C(=O)NCCCN1CCN(c2ccc(OC)cc2)CC1 (stereo unspecified)	7.3%
COCc1nnc(NC(=O)C2c3ccccc3C(=O)N(CC(C)C)C23CCCCC3)s1 (stereo unspecified)	3.55µM*
CNC(=O)[C@@H]1CNC[C@H]1c1n[nH]c(C)n1	-18.8%
Clc1ccc(CN2CCC3(CC2)CC(c2cccnc2)=NO3)cc1	19.2%
COc1ccc(Nc2ccc3nnc(-c4ccccn4)n3n2)cc1	i
O=C(NC1CCCc2c1[nH]c1ccc(F)cc21)c1cccs1 (stereo unspecified)	i
CCO[C@H]1CN(Cc2cnc(SCc3ccccc3)nc2)C[C@@H]1O	-17.7%
COCCN(C)C[C@H]1C[C@H](CO)CN(C(=O)c2cc(Cl)cc(OC)c2)C1	-28.1%
Cc1cc(Oc2c(C(F)(F)F)oc3c(CN4CCC(C)CC4)c(O)ccc3c2=O)cc(C)c1Cl	0.447µM*
COc1ccc(-c2noc([C@@H]3C[C@@H](O)CN3Cc3cccnc3)n2)cc1	-24.1%[44.1 µM]
COc1cc(C2c3c(-c4ccccc4O)n[nH]c3C(=O)N2Cc2ccncc2)cc(OC)c1OC (stereo unspecified)	-9.6%
COc1ccc(-c2nc(C(C)C)nc3c2CCN(C(=O)c2ccccc2Cl)CC3)cc1	10µM*
Cc1cccc(C(C(=O)N2CCN(CC(=O)NC(C)C)CC2)N(C)C)c1 (stereo unspecified)	-23.0%
COCCNC(=O)c1ccc(OC2CCN(S(C)(=O)=O)CC2)c(Cl)c1	-2.3%
O=C(Nc1ccc(C(F)(F)F)cc1)N1CCCC(Cn2c(C3CC3)nc3cccnc32)C1 (stereo unspecified)	-0.6%
O=C(Nc1ccccc1)N1CCC(Oc2ccccc2)C1 (stereo unspecified)	-0.3%
COc1ccc(C(=O)N[C@H]2C[C@@H](Cc3cc(-c4ccccc4)on3)C2(C)C)cc1	4.47µM*
CN(Cc1ccc(-c2ccccc2)cc1)Cc1cccc(OC(F)(F)F)c1	9.9%
COCCN1CCN(C[C@@H]2C=C(C)[C@H](Cc3nnc(-c4ccc(N(C)C)cc4)o3)C[C@H]2C(C)C)CC1	3.98µM*
O=C(CCCc1ccccc1)Nc1cccc(-c2nnc3n2CCCC3)c1	4.47µM*
Cc1ccc(-n2ncc(C(=O)N3CCN(c4ccccn4)CC3)c2C2CCN(C(=O)OC(C)(C)C)CC2)cc1	18.1%
COCCN1C(=O)c2ccccc2C(C(=O)Nc2nnc(C(C)C)s2)C12CCCCC2 (stereo unspecified)	11.2µM*
COc1ccc(-c2noc(-c3cccn3CC(=O)Nc3ccc(N(C)C)cc3)n2)cc1F	0.1%
CCn1ccc(C(=O)N2CCC(N3C(=O)C(O)C34CCCCC4)CC2)n1 (stereo unspecified)	-6.3%
SMILES	Pf Dd2 inh
COc1ccc2[nH]c3c(c2c1)CCNC31CCN(C(=O)c2c(C)noc2C)CC1	i
O=C(Cn1ncc2c3ccccc3n(Cc3cccc(Cl)c3)c2c1=O)NCCCc1ccccc1	-6.1%
Fc1ccc(Nc2c(-c3ccccn3)nc3ccc(Cl)cn23)cc1	8.91µM*
CCn1cc(CNC(=O)c2cc(-c3ccc(C)c(C)c3)nc3ccccc23)c(C)n1	i
O=C(CCC[C@@H]1[C@H]2CCCN3CCC[C@@H](CN1C(=O)C1CCOCC1)[C@@H]23)NCc1ccccc1	3.5%
COc1ccc(-c2cc3ccc(O)c(CN4CCN(C)CC4)c3oc2=O)cc1OC	11.2µM*
CCc1nc2nccc(-c3cccc(OC)c3)n2n1	-17.4%
COC(=O)[C@@H]1Cc2ncn(Cc3ccccc3)c2CN1S(=O)(=O)c1cccs1	i
COC(=O)CO[C@@H]1CO[C@H]2[C@@H]1OC[C@@H]2NC(=O)Nc1cccc(C(F)(F)F)c1	-12.9%[44.1 µM]
CCC(=O)NC[C@H]1O[C@H](Cc2cc(COc3ccccc3)on2)CC[C@@H]1O	-15.2%[44.1 µM]
CCc1noc(-c2cn(C3CCN(C(=O)c4ccc(OC)cc4C)C3)nn2)n1 (stereo unspecified)	-7.2%
CCn1c(CN2CCN(C)CC2)nc2ccccc21	-22.9%
COCC1(C(=O)N2CCC3(CC2)C(=O)N(C)c2ccccc23)CCC1	-12.8%
Cc1ccc(N2C(=O)N[C@@H]3CCN(C(=O)c4ccc(C(C)(C)C)cc4)[C@@H]3C2=O)cc1	-0.5%[44.1 µM]
NC(=O)c1ccccc1OCC(=O)N1CC(CNc2ccccc2)C2(C1)CN(c1ccccc1)C2 (stereo unspecified)	-15.1%
CCc1nc(-c2c3n(c(=O)n(CC(=O)NCc4cccs4)c2=O)CCCCC3)no1	16.0%
CC(=O)Nc1ccc(CN2CCC3(CC2)COc2ccccc2NC3=O)cc1	-23.4%
N#Cc1ccc(C(=O)N2C[C@@H]3C[C@H](C2)c2c(/C=C/c4ccc(Cl)cc4)ccc(=O)n2C3)cc1	i
O=C(Cn1nc2n(c1=O)CCCCC2)NCCC1=CCCCC1	-47.9%
CCN(Cc1ccccc1)C(=O)CC1CCCN(c2cnn(CC)c(=O)c2)C1 (stereo unspecified)	-17.5%
COc1ccc(Nc2cc3c(cn2)NCCN(Cc2ccccc2)C3)cn1	i
CN(CC1CCOCC1)S(=O)(=O)c1cccc(F)c1	1.9%
Cc1ccc(-c2nc3cnccn3c2NCCC(=O)N2CCCCC2)cc1	-0.3%
COc1ccccc1-c1cc(C(=O)NCc2cccnc2)nn2cccc12	-12.1%
CC(O)CN1CC2(CCC1=O)CCN(S(=O)(=O)N1CCCC1)CC2 (stereo unspecified)	7.3%
SMILES	Pf Dd2 inh
Cc1cccc(C(=O)N2C(C(=O)NCc3ccccc3)COC23CCN(C(=O)CC(C)C)CC3)c1 (stereo unspecified)	i
COc1cccc(-c2ccc(-c3nc(C4CCOC4)no3)o2)c1 (stereo unspecified)	-6.1%
O=C(c1ccc(Cl)cc1)N1CC2(CCN(C3CCCCC3)C2)Cc2ccccc21 (stereo unspecified)	10µM*
COc1ccc(Cl)cc1S(=O)(=O)N1CCN(C(=O)c2cc(-c3ccc(Br)cc3)n[nH]2)CC1	10µM*
Cc1ccc(CC(=O)Nc2ccc(-c3nnc4n3CCCC4)cc2)cc1	i
CC(C)C(=O)N1[C@@H]2CC[C@H]1CC(NC(=O)c1ccncc1)C2 (stereo partly specified)	3.5%
CC(C)CCN1CC2(CCCN(C(=O)c3cc(C(F)(F)F)[nH]n3)C2)CCC1=O (stereo unspecified)	-16.5%
CN1C[C@H](O)C[C@H]1c1nc(-c2ccc(OC(F)(F)F)cc2)no1	i
Cc1ccc(-c2cc3c(=O)n(CCNC(=O)Cc4cccc(F)c4)ccn3n2)c(C)c1	-0.4%
CN1C(=O)CCC2(CNC(=O)c3cccnc3)CCCC=C12 (stereo unspecified)	18.2%
Cc1ccc(Cl)cc1N1CCN(C(=O)c2cnn(C(C)(C)C)c2C2CCN(C(=O)OC(C)(C)C)CC2)CC1	7.94µM*
CCOC(=O)c1cnc2c(C)c(Cl)ccc2c1Nc1ccc(C)cc1C	-23.4%
COc1cc(CNCc2cnn(C)c2C)ccc1OCC(O)CN1CCSCC1 (stereo unspecified)	-12.5%
O=C(c1ccccc1F)N1CCC2(CC1)CC(Cc1ccccc1)=NO2	-2.7%
CCCn1c(C)cnc1CC1CCN(C(=O)c2ccc(OC)cc2OC)CC1	i
COCCNC(=O)c1ccc(OC2CCN(CC3CCOC3)CC2)c(Cl)c1 (stereo unspecified)	-11.4%
Cc1cc(C(=O)N2CC[C@H](NS(=O)(=O)c3cccs3)C[C@H]2C(=O)N[C@H](CC(C)C)C(N)=O)n(C)n1	-10.5%
Cc1ccc(Cl)cc1N1CCN(C(=O)c2ccc(CS(=O)(=O)c3ccccc3C)o2)CC1	-21.4%
COc1cc(OC)c(N(C)C(=O)c2cc3c(s2)-c2ccccc2OC3)cc1Cl	8.91µM*
CCOc1ccc(C2c3c(-c4ccc(C)cc4)n[nH]c3C(=O)N2c2ccc(Cl)cc2)cc1 (stereo unspecified)	10µM*

Assay outcomes deposited in PubChem BioAssay by National Center for Advancing Translational Sciences (NCATS).
